A selection: hits, their analogues and other compounds. The true share with any hit is near 4.7%.
ATXN viability: reduces viability in counter-screen for ATXN expression inhibitors | Potency, µM (doses to about 56.7 µM), most hits filed as cytotoxic | AID 651635 | S2 cells (HEK-293 line with an ATXN2-luciferase reporter) viability, CellTiter-Fluor protease fluorescence, 24 h | hit rate 0.49% among 400,000; note: nearly all actives have a fitted effect of over 40% in size
ATXN2 expr inh: reduces ATXN2 reporter expression in HEK-293 cells. HEK-293 ATXN2-luciferase reporter, luminescence, 24 h. Potency, µM (titrated, usually from 57 µM), most hits filed as inhibitors. hit rate 0.72% among 360,000. AID 1745845; note: nearly all actives have a fitted effect of over 55% in size
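qHTS (up to 57 uM final) was run with 24 h compound exposure of reporter cells at 37 °C. Each well was multiplexed: SteadyGlo luminescence measured ATXN2-luciferase expression after a fluorogenic Gly-Phe-AFC viability readout (25 uM final).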
HepG2 viability: HepG2 cytotoxicity, counter-screen for TGF-b inhibitors; Potency, µM (top dose mostly 46.1 µM), actives largely listed as cytotoxic; hit rate 0.76% among 410,000; AID 588856; HepG2 CAGA-GFP viability, ATP luminescence, 18 h
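HepG2 CAGA-GFP cells (1000/well, DMEM with 1% FBS) received compound, then TGF-beta at 500 pg/mL final, and were incubated 18 hours at 37 degrees C. Viability was read by CellTiter-Glo luminescence. Media-only wells were set as complete cell-killing and DMSO as no toxicity.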
D3 ag: activates the human D3 dopamine receptor; D3R DiscoveRx beta-arrestin cells, luminescence, 90 min; max activation, %; hit rate 0.58% among 410,000; in the data active = max activation above about 30%
Target sequence (P35462 whole entry, looked up): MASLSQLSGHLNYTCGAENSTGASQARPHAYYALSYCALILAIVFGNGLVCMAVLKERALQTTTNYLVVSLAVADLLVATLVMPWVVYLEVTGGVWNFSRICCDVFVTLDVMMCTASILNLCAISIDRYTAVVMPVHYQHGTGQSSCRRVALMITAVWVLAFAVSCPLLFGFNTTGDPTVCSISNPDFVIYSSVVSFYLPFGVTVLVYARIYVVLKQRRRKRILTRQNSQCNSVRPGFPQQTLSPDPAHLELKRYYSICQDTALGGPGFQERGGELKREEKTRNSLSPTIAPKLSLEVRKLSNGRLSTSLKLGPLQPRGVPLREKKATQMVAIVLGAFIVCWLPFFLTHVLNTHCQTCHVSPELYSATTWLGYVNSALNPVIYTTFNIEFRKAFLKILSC
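Agonist mode: compounds and dopamine controls were applied to plated cells for 90 min at 37 degrees C after an overnight attachment at 1500 cells/well. Luminescent read-out followed 30 - 60 minutes at room temperature with DiscoveRx detection reagent.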
TGFb SMAD3 inh: inhibitors of TGF-b signaling; HepG2 CAGA-GFP TGF-b/SMAD3 reporter, GFP fluorescence, 18 h; TGF-beta stimulated, 500 pg/mL final; Potency, µM (titrated, usually from 46.1 µM), usual class: inhibitors; hit rate 1.2% among 410,000; note: nearly all actives have a fitted effect of over 65% in size
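Using HEPG2 CAGA-GFP reporter cells at 1000 cells/well, we pinned test compounds, stimulated with recombinant TGF-beta (500 pg/mL final) and measured total well GFP after 18 h.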
DRD3 antagonist: D3 dopamine receptor (human) antagonism; D3R cells, DiscoveRx beta-arrestin luminescence, antagonist mode; hits give low values; P35462; hit rate 2.5% among 360,000; max response, negative = inhibition, %; AID 652054; in the data active = max response below about -50%; inconclusive = no clear call, values can overlap the other calls
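Cells expressing the human receptor were seeded at 1500 cells/well, incubated overnight at 37 degrees C in 5% CO2, then exposed to library compounds with dopamine controls for 90 minutes at 37 degrees C before luminescent detection.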
A number is an active result; i = inactive; ? = inconclusive; nt = no result shown; ! = not active in a repeat. Unless noted, calls come from the whole dose curve; as a rule, active = well fitted curve in the direction sought with a large enough effect; inconclusive = small, poorly fitted or top-dose-only effect, or another doubt; inactive = no such curve, though single readings can be large; an effect the other way counts as inactive or inconclusive.

SMILES	ATXN viability	ATXN2 expr inh	HepG2 viability	D3 ag	TGFb SMAD3 inh	DRD3 antagonist
COc1ccc(C)cc1NS(=O)(=O)c1ccc2oc(=O)c3ncn(C)c3c2c1	i	i	i	i	?	nt
CCC1(C2CCN(C(=O)c3coc4c3C(=O)CCC4)CC2)NC(=O)N(CCc2scnc2C)C1=O (stereo unspecified)	i	nt	nt	nt	nt	nt
O=[N+]([O-])c1ccc2c(c1)C(=NO)c1cc(F)ccc1-2	i	i	i	i	i	i
CC1Cc2cc(S(=O)(=O)NCc3ccccc3)ccc2N1C(=O)C1CC1 (stereo unspecified)	i	i	i	i	i	i
COc1ccc(C2C=C(c3ccc(C)c(C)c3)Nc3ncnn32)c(OC)c1OC (stereo unspecified)	nt	i	i	i	i	-68
COc1cccc(N2[C@@H](CC(C)=O)c3ccc(/C=C/C(C)=O)cc3S2(=O)=O)c1	nt	?	i	i	16µM	i
COc1ccc(-c2ccc3c(c2)[C@@H]2C[C@H]4[C@@H](C(=O)N2CC3)[C@H](C)ON4C)cc1	i	i	i	i	i	i
Clc1ccc2c(ccc[n+]2CCC2CCCCC2)c1	nt	nt	i	nt	i	nt
Cc1ccc2c(c1)NC(=O)C(CC(=O)NCCCN1CCN(c3cc(Cl)ccc3C)CC1)O2 (stereo unspecified)	?	?	i	i	?	-72
CCn1c(-c2ccccc2F)nc2cc(NC(C)=O)cc(C(=O)NCC3CCOCC3)c21	i	nt	nt	nt	nt	nt
CNCc1c(OCc2ccc(F)cc2)ccc2ccccc12	i	i	i	i	i	-61
COc1ncnc2c1sc1nc(-c3ccccc3)c3c(c12)CCCC3	i	i	i	37	i	i
O=C(Oc1ccc(Cl)c2cccnc12)c1cccc([N+](=O)[O-])c1	i	i	i	i	14µM	-72
Clc1ccc(CCNC(c2nnc(-c3ccccc3)o2)c2ccccc2Cl)cc1 (stereo unspecified)	i	i	i	i	?	nt
CCN(CC)S(=O)(=O)c1ccc2c(c1)N(CC(=O)NCCCN1CCN(c3cc(Cl)ccc3C)CC1)C(=O)CO2	nt	?	13µM	i	?	nt
CN(C)CCCCCCNc1nccc(N2CCN(C)CC2)n1	nt	nt	i	nt	i	nt
CC(C)(C)c1ccc(C(=O)OCCN2CCCCC2)cc1	i	nt	i	i	i	i
COc1ccc(OC)c(NC(=O)c2ccc(-c3nc(CSc4ccccc4)c(C)o3)cc2)c1	i	i	i	i	i	nt
CC(=O)O[C@]1(C(C)=O)CC[C@H]2[C@@H]3C=C(C)C4=CC(=O)CC[C@]4(C)[C@@H]3CC[C@@]21C	nt	i	nt	nt	nt	nt
Cc1cc(S(=O)(=O)Nc2ccc(C(=O)O)cc2)c(C)c(S(=O)(=O)c2ccc(Cl)cc2)c1	i	i	i	i	i	nt
Oc1ccc(Nc2nc(-c3ccccc3)nc3ccccc23)cc1	i	i	i	i	i	i
CCN1CCN(c2ccc(S(=O)(=O)N3CCOCC3)cc2NC(=O)C2CCC(C(C)(C)C)CC2)CC1 (stereo unspecified)	i	nt	20µM	i	?	i
COCCOc1cc(Nc2nnc(C(F)(F)F)s2)c(Cl)cc1Cl	i	i	i	i	?	-63.8
CC[n+]1c(/C=C/c2ccc(OC)c(OC)c2)ccc2ccccc21	i	nt	i	i	i	i
O=C(Nc1cc(F)ccc1F)C1CCCN1S(=O)(=O)c1cccc2nsnc12 (stereo unspecified)	i	i	i	i	?	i
SMILES	ATXN viability	ATXN2 expr inh	HepG2 viability	D3 ag	TGFb SMAD3 inh	DRD3 antagonist
CCc1ccc(NC(=O)Cn2c(=O)n(Cc3ccc(C)cc3)c(=O)c3cccnc32)cc1	i	i	i	i	i	nt
CCCCC[C@@H](C)N1C[C@H](COCc2ccccc2)Oc2cc(N3CC[C@H](N(C)C)C3)ccc2S1(=O)=O	25µM	?	nt	i	nt	i
CC(C)C[C@@H](CN1CCC[C@@H]1CN1C(=S)NC[C@@H]1Cc1ccccc1)N1C[C@H](Cc2ccc(O)cc2)N(CC2CCCCCC2)C1=S	14.1µM	22.4µM	i	i	?	i
COc1ccc(C(=O)c2no[n+]([O-])c2C(=O)c2ccc(OC)cc2)cc1	28.2µM	?	i	i	?	i
CC[C@H](C(=O)[C@H](C)[C@H](O)[C@H](C)CCc1ccc(C)c(O)c1C(=O)O)[C@H]1O[C@](CC)([C@@H]2CC[C@@](O)(CC)[C@H](C)O2)C[C@H]1C	11.2µM	nt	nt	nt	nt	nt
CC(=O)Nc1ccc(NC(=O)CSc2nnc(-c3ccccc3)n2Cc2ccc3c(c2)OCO3)cc1	i	i	i	i	i	-103
CC(C)CC(N)c1csc(Nc2cc(Oc3ccccc3)ncn2)n1 (stereo unspecified)	nt	25µM	i	i	?	i
CCOC(=O)c1sc(NC(=O)/C=C/c2cnn(CC)c2C)c(C(=O)OCC)c1C	i	?	i	36	i	i
C[C@@H](c1ccccc1)N1C[C@H](COCc2ccccc2)Oc2cc(N3CC[C@@H](N(C)C)C3)ccc2S1(=O)=O	22µM	28µM	nt	i	nt	i
Cc1ccc(Cl)cc1N1CCN(C(=O)c2cn(C)c3ccc(S(=O)(=O)N4CCCC4)cc3c2=O)CC1	i	i	i	i	i	nt
COc1ccccc1NS(=O)(=O)c1ccc(C(=O)NCC2(N(C)C)CCCCC2)cc1	i	i	i	i	i	i
Brc1cccc(OCCN2CCc3ccccc3C2)c1	nt	i	i	i	i	-73
Cc1ccc(C)c(Cn2nnc(C(=O)NCc3ccc(Cl)cc3Cl)c2N)c1	i	i	i	i	i	nt
CC(C)Cc1ccc(C(C)/C=C2/CCC(CN3CCCCC3)C2=O)cc1 (stereo unspecified)	nt	?	i	i	15.8µM	i
O=C(COc1ccccc1Cl)Nc1ccc(N2CCCC2)cc1	i	i	i	i	i	i
COc1ccc2nc(NC(=O)C3CCCN3S(=O)(=O)c3ccc(C)cc3)sc2c1 (stereo unspecified)	?	i	i	i	?	-70.9
O=C(CSc1nc2c(oc3ccccc32)c(=O)[nH]1)Nc1cccc(Cl)c1	?	i	i	i	11µM	nt
O=c1oc(CCCO)cc2ccc(C#Cc3ccsc3)cc12	?	i	i	i	?	i
COc1ccccc1NC(=O)CSc1nnnn1-c1ccc2c(c1)OCO2	i	i	11µM	i	i	i
CCOc1ccccc1CNC(=O)Cn1nc(C)c2c(C)n(-c3ccc(C)cc3)nc2c1=O	?	nt	i	i	5µM	i
CCCCCCCCN1C(=O)[C@H](CC(=O)NCC23CC4CC(CC(C4)C2)C3)C[C@@]2(C(=O)OCC)CCC=C12	nt	nt	nt	i	nt	i
CNC[C@H](O)c1cccc(O)c1	i	i	i	44.6!	i	i
CCCOc1cccc(C2C(C(=O)c3ccc(C)o3)=C(O)C(=O)N2CCN2CCOCC2)c1 (stereo unspecified)	i	i	i	i	i	i
Oc1ccccc1-c1nc2c3ccccc3c3ccccc3c2[nH]1	i	?	i	i	16µM	i
Cc1ccc2c(c1)C(=O)CC1(CCCCCC1)O2	i	i	i	i	i	-115
CCCN(CCC)c1cc(C)nc2nc(-c3ccc(C(C)(C)C)cc3)nn12	i	i	i	i	i	nt
CCCCNc1c(-c2ccc(SC(C)CC)cc2)nc2ccc(Cl)cn12 (stereo unspecified)	i	i	nt	i	nt	i
